# From PubChem BioAssay (NCI)
# Several values for one entry are separate records, joined by “and”; a condition that tells them apart may be missing. Equal entries are not always repeated. About 79,000 compounds went through this panel and 15% of them were active in at least one assay; those are over-represented in the sample as a whole. A number with no mark means an inactive call. Activity calls are given as the source filed them. Rule as the data show it: active = growth inhibition above about 70%; inactive = the rest.
# Columns and labels:
# [1] = NCI Yeast Anticancer Drug Screen. Data for the rad50 strain (AID 155);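 also: 0% = growth of vehicle-only cultures of the same strain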; conditions: S. cerevisiae rad50 strain growth inhibition, stronger effect = higher value; at 50.0 µM unless noted
# Outline: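 Readout: growth inhibition relative to vehicle-treated cultures. Compound exposure was carried out in a genetically defined yeast strain deficient in DNA damage repair.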
# [2] = NCI Yeast Anticancer Drug Screen. Data for the mec2-1 strain (AID 157); conditions: S. cerevisiae mec2-1 strain, stronger effect = higher value; at 50.0 µM unless noted
# Outline: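 Readout is yeast growth inhibition, normalised to vehicle-treated controls, in the mec2-1 strain exposed to compound.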
# [3] = NCI Yeast Anticancer Drug Screen. Data for the sgs1 mgt1 strain (AID 161);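 also: 0% = growth of cultures given vehicle only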; conditions: S. cerevisiae sgs1 mgt1 strain, stronger effect = higher value; at 50.0 µM unless noted
# Outline: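 Percent growth inhibition was derived by comparing compound-exposed mutant yeast with vehicle-exposed cultures. The strain carries alterations in DNA damage repair.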
# [4] = NCI Yeast Anticancer Drug Screen. Data for the cln2 rad14 strain (AID 165);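 also: 0% = growth equal to vehicle treated cultures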; conditions: S. cerevisiae cln2 rad14 strain, stronger effect = higher value; at 50.0 µM unless noted
# Outline: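 Relative to vehicle controls, growth inhibition of compound-treated cln2 rad14 yeast was recorded.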
# [5] = NCI Yeast Anticancer Drug Screen. Data for the bub3 strain (AID 167); conditions: S. cerevisiae bub3 mutant strain, stronger effect = higher value; at 50.0 µM unless noted
# Outline: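 Readout: yeast growth inhibition, expressed relative to vehicle-only wells. The test organism is a mutant strain from a panel with lesions in DNA repair or checkpoint genes.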
# [6] = NCI Yeast Anticancer Drug Screen. Data for the mlh1 rad18 strain (AID 175); conditions: S. cerevisiae mlh1 rad18 strain growth inhibition, stronger effect = higher value; at 50.0 µM unless noted
# Outline: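 Test agents were incubated with a yeast strain of defined genotype (DNA damage repair defect). Inhibition of growth was derived by comparison with vehicle-exposed cultures.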
Structure (SMILES),growth inhibition [1],growth inhibition [2],growth inhibition [3],growth inhibition [4],growth inhibition [5],growth inhibition [6]
Cc1nn2c(nnn2CCO)c1-c1ccccc1,10.7%,-5.65%,-15%,-10.6%,-25.4%,15.8%
CCN(CC)CCNc1cc(OC)c(OC)cc1[N+](=O)[O-],-35%,14.4%,5.7%,-7.45%,-0.45%,-15%
COc1ccc2nc3cccc([N+](=O)[O-])c3c(NC(C)CN(C)C)c2c1 (stereo unspecified),52%,35.9%,54.1%,64.3%,26.4%,42.9%
CC1(C)CC[C@]2(C(=O)O)CCC3(C)C(=CCC4[C@@]5(C)CC[C@H](OC6OCC(O)C(O)C6OC6OC(CO)C(O)C(O)C6O)C(C)(C)C5CC[C@]43C)C2C1 (stereo partly specified),84.8% (active),85.2% (active),89.8% (active),87.7% (active),88.5% (active),87.5% (active)
Nn1c(-c2cccc(Cl)c2)nc2ccccc2c1=O,-18.6%,5.45%,13%,25.7%,17.9%,36.8%
CSC(N)=Nc1cccc2ccccc12,-44.2%,-59%,-40.5%,-10.9%,-34.2%,-41%
O=C(Cc1nc2ccc(C(=O)c3ccccc3)cc2[nH]c1=O)C(=O)Nc1ccc(C(F)(F)F)cc1[N+](=O)[O-],8.45%,14.7%,-3.9%,-6.25%,-12.1%,18.1%
BrC1(Br)C2CCCCCCC21 (stereo unspecified),-26.6%,4.85%,3.15%,-6.6%,-21.1%,-29.7%
Cc1cccc2c(N3CCN(c4ccccc4)CC3)c3c(nc12)CCCCC3,11.4%,-22.7%,-12.3%,-3.05%,3.2%,-2.7%
COc1ccc(C2NC3=C(CCCC3)N2)cc1,26.4%,4.45%,-13.9%,8.3%,-3.9%,32.9%
CN(N=O)C(=O)NCCn1cnc2c(=O)[nH]cnc21,-6.55%,14.4%,-5.35%,-56.8%,1.2%,-11.8%
CCOC(=O)Cc1nc2nn(Cc3ccccc3)cc2c(=O)[nH]1,-48.8%,-63.9%,-7%,0.65%,-10.9%,-19.8%
CC1=C(c2ccccc2)C(c2ccccc2)=C(C)C1=NNc1ccc([N+](=O)[O-])cc1[N+](=O)[O-],10.6%,11.8%,0.8%,16.4%,-3.25%,1.4%
O=C(NCc1ccco1)Nc1ccccc1C(F)(F)F,2.3%,0.2%,18.5%,19.6%,20.4%,17.1%
COc1ccc(NS(=O)c2ccccc2)cc1 (stereo unspecified),10.1%,1.2%,3.1%,6.65%,-2.5%,7.65%
CCC(=O)CC(=O)CCC(=O)Nc1ccc(Cl)cc1C,-72.2%,-15.4%,-11.6%,-55.2%,-12.4%,-9.55%
C=CCN1C(=O)CS/C1=N/NC(=O)C(O)(c1ccccc1)c1ccccc1,-19.6%,-47.7%,6.1%,-25.4%,-24.3%,-4.05%
Cc1cc2nc3c(=O)[nH]c(=O)nc-3n(C/C=N/NC(N)=S)c2cc1C,5.75%,-7.65%,-5.05%,-45.1%,-12.8%,-2.7%
S=C1NCN2CCN(CC2)CNC(=S)C(=S)NCN2CCN(CC2)CNC1=S,39.2%,40.6%,13%,55.8%,48.9%,57.6%
CCCn1c(C)nc2c([N+](=O)[O-])cc(C)cc21,-4.2%,-14.8%,-12.9%,-34.2%,13.4%,-4.8%
CC(C)C(=O)Nc1nc2nc[nH]c2c(=O)[nH]1,11.6%,-23.6%,24.9%,12.8%,-7.95%,-22.9%

Structure (SMILES),growth inhibition [1],growth inhibition [2],growth inhibition [3],growth inhibition [4],growth inhibition [5],growth inhibition [6]
N#CCN1CCCCCC1,-14.8%,-20.5%,-16.6%,4.2%,-13.6%,9.8%
CCOC(=O)c1ccc(O)c(NC(C)=O)c1,-11.7%,18.1%,0.15%,-42.5%,10%,-7.15%
O=C1C=C(Nc2ccccc2)C(=O)C=C1Nc1ccccc1,-2.3%,1.65%,10%,-42.2%,4.15%,-6%
O=S(=O)(O)C(I)S(=O)(=O)O,-19.1%,-2.65%,-19.4%,-18.2%,-10.8%,-20%
CCOC(=O)CC(C#N)(C#N)CC(=O)OCC,4.15%,21.3%,5.85%,-0.1%,26.8%,-0.55%
CC(C)CC(Br)C(=O)NCC(=O)O (stereo unspecified),-25.1% and 5.2%,-55.1% and -6.55%,-27.9%,8.5%,-24.1%,-11% and -4.8%
O=c1cc(CBr)c2ccc(O)cc2o1,-34.1%,2.55%,-23.8%,8.3%,-18.2%,-44.5%
COC(=O)OCCOC(=O)OC,3.15%,1.5%,-8.45%,18.1%,15.3%,9.5%
O=NN1C(c2ccccc2)CNC(=O)CC1c1ccccc1 (stereo unspecified),-27%,-1.4%,-1.65%,-8%,20.6%,-18.2%
O=c1oc(=O)c2cc3c(=O)oc(=O)c3cc12,-21.4%,11.1%,-6.75%,-28%,7.1%,-5.6%
CCOC(=O)C12CCCC1(O)N(NC(=O)OC)C(C)=C2C(=O)OC (stereo unspecified),-6.6%,-7.65%,2.05%,-63.4%,-5.6%,-6.5%
NC(COC(=O)NCCCl)C(=O)O (stereo unspecified),12.7%,-6.95%,-0.35%,-11.5%,22.1%,18.6%
CSCCSC,10.2%,4.6%,-0.1%,13.4%,3.4%,3.65%
COC(=O)CC1(C(=O)OC)NC(=O)c2cc(OC)c(Cl)cc2N1 (stereo unspecified),-4.2%,7.6%,-7.1%,13.6%,-4.9%,-19.6%
CCOC(=O)c1cccc(N)c1C(=O)OCCN(CC)CC,1.65%,0.15%,-3.75%,-25.2%,19.4%,3.55%
CN(C)CCC(=O)C(=Cc1ccc(Cl)c(Cl)c1)C(=O)CCN(C)C,93.2% (active),97.7% (active),95% (active),79.8% (active),97.8% (active),98% (active)
ONc1ccc2c(c1)C1C(C3C2C2(Cl)C(Cl)=C(Cl)C3(Cl)C2(Cl)Cl)C2(Cl)C(Cl)=C(Cl)C1(Cl)C2(Cl)Cl (stereo unspecified),35.8%,13.6%,7.55%,19.6%,24.9%,24.6%
O=C(O)CSc1nc2ccccc2[nH]1,3.5%,1.55%,-36%,-13.9%,-35.4%,10%
COc1ccc(/C=N/NC(=O)c2sc(=S)n(-c3ccccc3)c2N)cc1,2.9%,-0.45%,-40.1%,-16.9%,-17.1%,-7.5%
O=CNCC(=O)O,15.6%,-3.75%,-15.5%,-0.7%,-2.55%,7.9%
